The whole screen tested about 89,000 compounds, of which about 440 (0.49%) were called active. What follows is part of a selection rich in actives, with near analogues and random picks from the rest. Unmarked numbers belong to inactive results.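 Rule for the calls: active = inhibition above the mean inhibition across all screened compounds plus 3 SD (cut at about 11% in these data); inactive = the rest.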
biological target: RNA-editing ligase 1, mitochondrial (Trypanosoma brucei brucei) (UniProt P86926); experiment: TbREL1 RNA ligase inhibitors, primary screen, biochemical, FRET fluorescence (AID 1117264); settings: TbREL1 RNA ligation, at 9.66 µM, hits give high values;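 note: 0% = plate median of test wells and 100% = NSC42067 control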
Sequence (P86926 whole entry, looked up): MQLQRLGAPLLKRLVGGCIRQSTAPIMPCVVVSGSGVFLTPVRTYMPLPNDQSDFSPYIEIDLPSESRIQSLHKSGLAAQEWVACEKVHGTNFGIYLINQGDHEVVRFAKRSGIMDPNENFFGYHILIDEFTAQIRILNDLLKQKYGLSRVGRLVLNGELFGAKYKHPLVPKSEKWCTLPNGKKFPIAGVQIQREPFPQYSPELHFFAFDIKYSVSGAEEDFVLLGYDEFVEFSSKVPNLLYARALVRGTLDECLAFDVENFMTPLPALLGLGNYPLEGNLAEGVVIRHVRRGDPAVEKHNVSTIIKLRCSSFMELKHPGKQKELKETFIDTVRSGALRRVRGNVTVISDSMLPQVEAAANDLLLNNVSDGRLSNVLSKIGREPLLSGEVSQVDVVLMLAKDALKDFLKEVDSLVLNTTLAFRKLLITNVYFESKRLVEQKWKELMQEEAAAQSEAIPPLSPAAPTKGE

| SMILES | inhibition |
| --- | --- |
| COc1cc(/C=C/C(=O)n2cnc3ccccc32)cc(OC)c1OC | 12% (active) |
| CCCN(CCC)C(=S)Nc1cc(C(=O)OC)ccc1C(=O)OC | -1.86% |
| CC(C)C[C@H]1CN=C(Nc2ccccc2)N1CC1CCCCC1 | 4.52% |
| Cn1c(=O)c2c(nc(NCc3ccccc3)n2CC(N)=O)n(C)c1=O | -2.6% |
| O=c1[nH]c(=O)c2nc3ccccc3nc2[nH]1 | -0.15% |
| COc1cccc2c1CCC(NC(C)=O)C2=O (centres undefined) | 0.33% |
| O=C(NCc1ccccc1)C1c2ccccc2OCC(=O)N1C1CC1 (centres undefined) | 4.12% |
| COCCCn1c(SCC(=O)Nc2oc(C)c3c(C)n[nH]c(=O)c23)nc2sc3c(c2c1=O)CCC3 | -6.64% |
| O=C(Nc1cccc(F)c1)NC1CCCc2ccccc21 (centres undefined) | 4.99% |
| Cc1ccnc(NC(=O)c2ccco2)n1 | 2% |
| COC(=O)c1c(C)c(C)nc(N)c1C#N | -2.53% |
| Cc1cccc(NC(=S)NC23CN4CN(CN(C4)C2)C3)c1 | -3.73% |
| CC(=O)c1c(C)oc2ccc(NS(=O)(=O)c3ccc(C(=O)O)cc3)cc12 | 2.43% |
| Cc1cc(NC(=O)CN2C(=O)NC(C)(CCc3ccccc3)C2=O)no1 (centres undefined) | 0.2% |
| Cc1cccc(NC(=O)CN2CCN(CC(=O)NCC3(N4CCCCC4)CCCCC3)CC2)c1C | -4.34% |
| CC1CCCCC12NC(=O)N(CC(=O)N1CCN(c3ccccc3)CC1)C2=O (centres undefined) | -1.93% |
| O=C(Cn1nnc(N2CCCCC2)n1)c1ccc(Cl)c(Cl)c1 | 2.76% |
| O=C(c1ccc(CN2CCOCC2)cc1)N1CCN(c2ccccc2F)CC1 | -3.62% |
| CCC(C(=O)OC)n1cnc2scc(-c3ccc(C)cc3)c2c1=O (centres undefined) | 2.37% |
| CC(=O)Nc1ccc(-c2csc(NC=C3C(=O)OC(C)(C)OC3=O)n2)cc1 | 0.47% |
| CCC(C)C(N=C1NS(=O)(=O)c2ccccc21)C(=O)N1CCC(C)CC1 (centres undefined) | -0.06% |
| Cc1ccc(NC(=O)CN(C)C(=O)COC(=O)C(C)(C)Oc2ccc(Cl)cc2)cc1 | 1.09% |
| O=C(NC1CCC(O)CC1)c1ccccc1OCc1ccc(F)cc1 (centres undefined) | -4.15% |
| O=C(NN=Cc1ccc([N+](=O)[O-])cc1)C1CC1 | -3.07% |
| CSc1ccc(C=Nn2c(-c3ccc(F)cc3)n[nH]c2=S)cc1 | -3.89% |

| SMILES | inhibition |
| --- | --- |
| COc1ccc(N(Cc2ccc(N(C)C)cc2)C(=O)c2ccc(S(C)(=O)=O)cc2)cc1 | -9.41% |
| Cc1sc2ncn(CC(=O)NCCN(C)C)c(=O)c2c1S(=O)(=O)N1CCC(C)CC1 | -1.59% |
| O=C(O)c1ccc(S(=O)(=O)N2CCOCC2)o1 | 0.79% |
| O=C(NNC1CC(=O)N(c2cccc(Cl)c2)C1=O)c1cccnc1 (centres undefined) | 0.41% |
| COC(=O)c1ccc2c(c1)S(=O)(=O)NC2C (centres undefined) | -0.32% |
| COc1cc(NS(=O)(=O)c2ccc(NC(C)=O)cc2)cc(OC)c1 | 0.52% |
| S=C(NCc1ccco1)NCc1ccccc1Cl | -2.97% |
| CCCCN(C1CCS(=O)(=O)C1)S(=O)(=O)c1ccc(C(C)C)cc1 (centres undefined) | 0.44% |
| COC(=O)C1=C(C)N(Cc2cccc(C(F)(F)F)c2)C(=NCc2ccccc2)NC1c1ccc(Cl)cc1 (centres undefined) | 10.5% |
| COC(=O)C(C)Oc1ccc2c(c1)O/C(=C\c1cccc(Br)c1)C2=O (centres undefined) | 1.78% |
| CC(C#N)OC(=O)c1cccnc1SCC(=O)Nc1ccc2c(c1)OCO2 (centres undefined) | -2.63% |
| COCCN(Cc1ccccc1)C(=O)Cc1ccc(S(=O)(=O)N2CCOCC2)s1 | -2.32% |
| CC(=O)Nc1ccc(NC(=O)CSC2=NS(=O)(=O)c3ccccc3N2)cc1 | 2.64% |
| COC(=O)C1=C(C)N(Cc2ccc(F)cc2)C(=S)NC1c1cccc(Cl)c1 (centres undefined) | -6.48% |
| COc1ccc(C(C(=O)Nc2c(C)cccc2C)N2CCN(c3ccc(C)cc3)CC2)cc1 (centres undefined) | 23.2% (active) |
| Cc1cc(C)c(OCC(=O)N(Cc2cccs2)C2CCS(=O)(=O)C2)c(C)c1 (centres undefined) | 2.35% |
| COc1ccc(Br)c(Cn2c(C)c(C(=O)NCc3cccs3)sc2=O)c1 | 2.25% |
| CCCCCn1c(=O)[nH]c2cc(C(=O)NCCCN3CCCCC3C)ccc2c1=O (centres undefined) | 11.5% (active) |
| Cc1ccc2c(c1)nnc1nnc(SCC(=O)O)n12 | 1.61% |
| COc1ccc(N2CCN(CCNS(=O)(=O)c3ccc([N+](=O)[O-])cc3)CC2)cc1 | -4.76% |
| Cc1ccc(CN(Cc2cccnc2)C(=S)Nc2cccc(Cl)c2C)cc1 | -3.35% |
| COc1cc(NC(=O)C2CCCN(S(=O)(=O)c3ccc(C(C)(C)C)cc3)C2)cc(OC)c1 (centres undefined) | 5.8% |
| CC(=O)O[C@@]1(C(C)=O)CCC2[C@H]3C=C(C)C4=CC(=O)CC[C@@]4(C)C3CC[C@]21C (some centres undefined) | 2.86% |
| O=C(NCc1ccccc1)[C@@H]1CSC2c3ccccc3C(=O)N21 (some centres undefined) | 18.5% (active) |

Source: PubChem BioAssay AID1117264 (The Scripps Research Institute Molecular Screening Center, 2014)
